# Abeta rescue: A-beta toxicity reversal in yeast. yeast expressing A-beta42, growth rescue, OD600, 48 h; response scale: 0% DMSO, 100% iron-clioquinol control. Potency, µM (series often up to 46.1 µM), actives largely listed as activators. 410,000 compounds, 0.063% hits; also: potency is read from the fitted curve at half-maximal effect; nearly all actives have a fitted effect of over 55% in size
#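 Growth rescue measured by 600 nm absorbance after 48 h yeast culture at 30 C with compound. Values normalized between DMSO and an equimolar ferric chloride plus clioquinol control.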
# FUS suppressor: rescues growth of FUS-expressing yeast. AID 1347120. S. cerevisiae FUS-expressing, growth rescue, OD600, 24 h. Potency, µM (titrated, usually from 76.6 µM), actives largely listed as activators. 390,000 compounds, 0.24% hits;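 also: potency is read from the fitted curve at half-maximal effect; plate controls were DMSO vehicle for no effect and reference control for full effect; nearly all actives have a fitted effect of over 55% in size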
#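 Read-out: OD at 600 nm after 24hr at 30C, reporting rescue of FUS-induced yeast toxicity. Cells at OD 0.005 in galactose (2%) minimal medium; compounds tested in a dilution series; CP55940 titration from 92uM final as control.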
# aSyn rescue: inhibitors of alpha-synuclein toxicity in yeast; Yeast expressing alpha-synuclein, growth rescue, BacTiter-Glo, 24 h; Potency, µM (titrated, usually from 46.1 µM), inactives show at the top dose growth rescue (activation), usual class: activators; 370,000 compounds, 0.14% hits; also: potency is read from the fitted curve at half-maximal effect; % of control where 0% means no effect; nearly all actives have a fitted effect of over 65% in size
#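 Galactose-induced alpha-syn yeast (OD600=0.02, raffinose-pregrown) + pinned cpd, 24 hr, 30 deg C; growth by BacTiter-Glo luminescence. Growth restoration scores as activation.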
# Akt phos inh: Akt phosphorylation inhibition; Neuro2A IGF-stimulated pAkt S473 HTRF, 20 min; hits give low values; activity change, % for hits at 50 µM; 360,000 compounds, 0.32% hits; AID 651550; in the data active = activity change below about -80%; inconclusive = mostly about -51% to -80%; also: % is scaled to controls: 0 for no effect and ±100 for the full control effect
#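 Neuro2A cells (4,500/well, DMEM with 0.5% FBS) were treated with compound at a single 50 µM final concentration, stimulated with 6 nM IGF for 20 min at 37 °C, and lysed. Phospho-Akt Ser473 was read by HTRF as 665/615 ratio ×10^4.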
# TDP-43 yeast inh: TDP-43 toxicity inhibition in yeast; TDP-43 expressing yeast growth rescue, BacTiter-Glo, 24 h; Potency, µM (titrated, usually from 46.1 µM), without a hit: top-dose growth rescue (activation), actives largely listed as activators; 410,000 compounds, 1.8% hits; also: potency is read from the fitted curve at half-maximal effect; % of control where 0% means no effect; nearly all actives have a fitted effect of over 50% in size
#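 Luminescence from BacTiter-Glo reports growth of TDP-43-expressing yeast after 24 hr at 30 deg C with compound. Cells were raffinose-pregrown to mid-log, then seeded in galactose medium at OD600=0.02.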
# Active calls of the source: *; i = inactive; ? = inconclusive; . = not tested or not shown; ! = not active in a repeat; [ ] = dose if it differs, or a comment. Compounds with a hit are over-represented: about 2.3% of the library has one in this group of screens. Unless noted, calls follow the shape of the dose curve; as a rule, active = well fitted curve in the direction sought with a large enough effect; inconclusive = small, poorly fitted or top-dose-only effect, or another doubt; inactive = no such curve, though single readings can be large; an effect the other way counts as inactive or inconclusive.
SMILES,Abeta rescue,FUS suppressor,aSyn rescue,Akt phos inh,TDP-43 yeast inh
CN(Cc1ccccc1)/[N+]([O-])=N/Oc1ccc([N+](=O)[O-])cc1[N+](=O)[O-],.,.,-72%,.,.
COC(=O)c1ccccc1NC(=O)c1ccc2c(c1)CCN2S(C)(=O)=O,i,i,.,.,4%
COc1ccc(N2CCN(C(c3cc4cc(C)ccc4[nH]c3=O)c3nnnn3Cc3ccccc3)CC2)cc1 (configuration not stated),i,8.9µM*,-5%,i,-8%
CC(=O)Nc1ccc(-c2ccnc3c2CC(C(=O)Nc2cccc(Oc4ccccc4)c2)O3)cc1 (configuration not stated),i,11µM*,13%,.,?
Cc1cccc(N2CCN(C(=O)Cn3ncc4c3-c3ccccc3OC4)CC2)c1C,i,?,.,.,18µM*
COc1ccc(OCC(=O)Nc2ccccc2N2CCCCC2)cc1,i,i,16%,i,11µM*
Cc1cnn(C(=S)NCC2CCCO2)c1 (configuration not stated),i,i,1%,-103%*,6%
CCCOc1ccccc1N/C(N)=N/c1nc(C)cc(C)n1,i,i,-8%,i,-23%
Cc1ccc(S(=O)(=O)NC2=NCN(CCOC(=O)c3ccccc3)CN2)cc1,i,i,4%,i,-12%
COCCNC(=O)c1cc2sccc2n1C,i,i,-8%,i,15%
COc1ccc(C(=O)NNC(=S)NC(=O)c2ccco2)cc1,i,i,-20%,i,?
Cc1ccc(OCc2nc3ccccc3n2C(C(=O)NC(C)(C)C)c2ccccc2)cc1 (configuration not stated),i,i,2%,i,7%
O=C1c2ccccc2C(=O)N1c1ccc(O)cc1,.,.,-2%,.,.
Cc1cc(F)ccc1NS(=O)(=O)c1c(C)nc2scc(C)n2c1=O,i,i,-8%,i,20µM*
O=C(CSc1nncs1)NCc1ccc2c(c1)OCO2,i,i,-1%,i,13µM*
O=C(/C=C/c1cn(-c2ccccc2)nc1-c1cccc(Cl)c1)N1CCN(c2ccccn2)CC1,i,?,-10%,i,14µM*
CCOC(=O)c1cc(C)n(Cc2cccc(OC)c2OC)c1C,i,i,-15%,i,20µM*
CCOCCSc1nc2c(c(=O)[nH]c(=O)n2C)n1CCCc1ccccc1,i,i,0%,-114%*,-4%
Cc1cc(-n2c(C)cc(C(=S)N3CCOCC3)c2C)ccc1Br,i,.,-2%,i,20µM*
CC(C)CCn1c(SCc2cccc(F)c2)nc2ccsc2c1=O,i,i,.,.,9%
O=C(CSc1nc2ccc(Nc3nc(N4CCOCC4)nc(N4CCOCC4)n3)cc2s1)Nc1ccccc1Cl,i,i,-10%,i,-10%
CCCN1CNc2c(c(=O)[nH]c(=S)n2CCc2cccc(OC)c2OC)C1,.,.,2%,.,.
CCOC(=O)c1c(N)sc2c(NC(C)=O)cccc12,i,i,-2%,i,7%
O=C(Oc1ccc(C(=S)N2CCOCC2)cc1)c1cccc(Cl)c1,i,i,24%,i,13µM*
CCN(CC)c1ccc(/C=C(\C#N)c2ccccn2)cc1,i,i,-4%,i,16µM*
SMILES,Abeta rescue,FUS suppressor,aSyn rescue,Akt phos inh,TDP-43 yeast inh
COCCn1c(=O)[nH]c2cc(C(=O)NCCN3CCN(c4cccc(Cl)c4)CC3)ccc2c1=O,i,i,3%,-118%*,-1%
COc1cc(OC)cc(N2C(=O)N(Cc3ccc(C(C)(C)C)cc3)c3ccccc3S2(=O)=O)c1,i,i,.,.,21%
O=C(CCCCCn1c(=O)[nH]c2ccccc2c1=O)NCCc1ccccc1,i,i,.,.,-2%
O=C(CSc1cn(CC(=O)N2CCCCC2)c2ccccc12)Nc1ccc(C(F)(F)F)cc1,i,i,.,.,?
COc1ccc(S(=O)(=O)NCC(c2ccco2)S(=O)(=O)c2ccc(C)cc2)cc1F (configuration not stated),i,i,.,.,?
Cc1nn(CC(=O)c2ccc(Cl)s2)c(C)c1[N+](=O)[O-],i,18µM*,19%,i,29%
Cc1ccc(N/C(C(Cl)=C(Cl)Cl)=C(/Cl)[N+](=O)[O-])c(C)c1,i,i,8%,i,13µM*
NC(=O)COc1ccc(/C=C2\C(=O)ON=C2c2ccccc2)cc1,i,.,16µM*,i,22µM*
COc1ccc(-c2nc3c(C)cc(Br)cn3c2Cc2ccccc2)cc1OC,i,i,24%,i,0%
O=C(CNC1C(=O)Nc2ccccc21)Sc1ccccc1 (configuration not stated),i,i,3%,-111%*,12%
COc1ccc2[nH]c(=O)c(CN(Cc3ccco3)C(c3nnnn3Cc3ccccc3)C(C)C)cc2c1 (configuration not stated),?,?,14%,-105%*,4%
CC(C)Cn1c(=O)c2ccccc2n2c(CCC(=O)Nc3cccc(Cl)c3)nnc12,i,i,.,.,16%
COc1ccc(C(C)NC(=S)NCc2ccc(F)cc2)cc1OC (configuration not stated),i,i,-7%,i,2%
Cc1ccc(C)c(N2CCN(C(=O)CN3CCSc4ccccc43)CC2)c1,?,i,?,.,25µM*
c1csc(-c2ccc3nncn3c2)c1,i,i,5%,i,7%
CCOc1ccc(CCNC(=O)c2c3c(nc4ccccc24)C(=O)N(C2CCCCC2)C3)cc1,i,i,.,.,8%
Cc1ccc2occ(-c3cc(-c4ccc(F)cc4)nc4c3COc3ccc(F)cc3-4)c(=O)c2c1,i,i,.,.,13%
O=C(Nc1ccccc1C(F)(F)F)N1CCOc2ccc(Cl)cc21,i,i,.,.,15%
COc1cc2c(C(=O)N3CCN(c4cccc(C(F)(F)F)c4)CC3)cn(CC(C)C)c(=O)c2cc1OC,i,22µM*,.,.,?
COCCNC(=O)c1cc(C)ccc1C,i,i,0%,i,-20%
CC(=O)C(Sc1nc(-c2ccccc2Cl)nc2c1c(=O)n(C)c(=O)n2C)C(=O)N(C)C (configuration not stated),i,i,.,.,18%[9.22 µM]
Cc1ccc(NC(=O)c2ccccc2NC(=O)c2cccnc2)cc1,i,i,-5%,i,-7%
COc1ccc([C@H]2CC(=O)C=C(c3ccc(NC(C)=O)cc3)C2)cc1OC,i,i,2%,i,9%
Nc1ccc(Cl)c(-c2nc3ncccc3o2)c1,i,?,1%,i,-6%
